This is part of a sample that, as a whole, favours compounds with a hit. Of some 83,000 tested, about 20% had one in any assay.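 Growth was measured after 48 h exposure to one concentration of compound in 96-well plates. Values under 10 count as active.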 A number with no mark means an inactive call. Calls of active or inactive are those of the source.

Some test systems named below: T-47D breast; BT-549 breast; MDA-MB-435 melanoma; SW-620 colon; MCF7 breast; HCT-116 colon; HCC-2998 colon; KM12 colon.
What all share (test): NCI-60 one-dose screen, 48 h (100 = growth as untreated, 0 = no growth, -100 = all killed)
What all share (details): 10 µM unless noted

Regarding `COc1ccc(OC)c2c1[nH]c(=O)c1c3ncccc3cn21`, the growth was 39% in the assay with T-47D breast; 86.6% in the assay with BT-549 breast; 28.6% with MDA-MB-435 melanoma; 15.2% with SW-620 colon; 8.95% (active) in the assay on MCF7 breast; 21.7% with HCT-116 colon. In addition, the growth in the assay on HCC-2998 colon is 36.1%; with KM12 colon it was 32.5%.
For `COc1ccc2occ(C3=C(c4c[nH]c5ccccc45)C(=O)N(O)C3=O)c2c1`, the growth in the assay on T-47D breast was 76.1%; in the assay with BT-549 breast, 84.2%; in the assay on MDA-MB-435 melanoma, 96.3%; with SW-620 colon, 89.2%; in the assay on MCF7 breast, 82.5%; in the assay with HCT-116 colon, 90.7%. Besides, the growth is 112% with HCC-2998 colon and 91.1% with KM12 colon.
With `CCc1ccccc1-n1c(-c2ccc(Cl)cc2)cc(-c2ccc(Cl)cc2)c(C#N)c1=O`, the growth in the assay with T-47D breast was 78.6%; in the assay with BT-549 breast, 93.7%; with MDA-MB-435 melanoma, 82.8%; in the assay on SW-620 colon, 88.9%; in the assay with MCF7 breast, 61.7%; with HCT-116 colon it was 69.8%. The values for the growth in the assay on HCC-2998 colon and in the assay on KM12 colon were 101% and 82.9%, respectively.
For the molecule `COc1cccc(-c2nn(-c3ccccc3)cc2-c2ccnc(NCCCNC(=O)Nc3ccc(Cl)c(Cl)c3)c2)c1`, the growth with T-47D breast was -15% (active); in the assay with BT-549 breast it was 7.49% (active); in the assay on MDA-MB-435 melanoma it was -36.3% (active); in the assay on SW-620 colon, 12%; with MCF7 breast, 5.21% (active); in the assay on HCT-116 colon, 2.97% (active). In addition, the values for the growth in the assay on HCC-2998 colon and in the assay on KM12 colon were -61.8% (active) and -13.4% (active), respectively.
Turning to `C=CCOC1=CC(=O)c2ccccc2C1=O`, the growth in the assay on T-47D breast is 54.2%; in the assay with BT-549 breast, 95.4%; in the assay with MDA-MB-435 melanoma, -67.5% (active); in the assay with SW-620 colon, 33.2%; in the assay with MCF7 breast, -2.95% (active); with HCT-116 colon it was 8.07% (active). The values for the growth with HCC-2998 colon and with KM12 colon were 98% and 87.8%, respectively.
On to `Cc1cc(C)c2c(-c3nnc(N)s3)cc(=O)oc2c1`, for which the growth in the assay on T-47D breast is 99.6%; with BT-549 breast it was 98.8%; in the assay on MDA-MB-435 melanoma it was 94.3%; with SW-620 colon, 98.2%; with MCF7 breast, 92.2%; in the assay with HCT-116 colon it was 102%. For the same molecule, the growth in the assay with HCC-2998 colon is 108%; in the assay with KM12 colon it was 98.8%.
As for `CCN1C(=O)N(CC)C2Nn3c(s/c(=C4\C(=O)N(C)c5ccccc54)c3=O)=NC21` (stereo not given), the growth in the assay with T-47D breast was 27.5%; in the assay with BT-549 breast, 53.9%; in the assay with MDA-MB-435 melanoma, -59.6% (active); with SW-620 colon, 26.3%; with MCF7 breast it was 13.5%; with HCT-116 colon, 11.1%. In addition, the results for the growth in the assay with HCC-2998 colon and in the assay with KM12 colon were 88.6% and 29.8%, respectively.
As to `O=C(COc1ccc(/C=C2\Oc3ccccc3C2=O)cc1)Nc1nc2c(s1)CCCC2`, the growth was 87% in the assay on T-47D breast; -13.9% (active) with BT-549 breast; 24.4% in the assay on MDA-MB-435 melanoma; 65.5% in the assay with SW-620 colon; 82.5% in the assay with MCF7 breast; 75.5% with HCT-116 colon. Also, the results for the growth with HCC-2998 colon and with KM12 colon were 99.6% and -75% (active), respectively.
With `CC1O[C@@H](OC2[C@H](OC(=O)/C=C/c3ccc(O)c(O)c3)C(COC3O[C@H](C)C(O)C(O)[C@@H]3O)O[C@@H](OCCc3ccc(O)c(O)c3)[C@H]2O)[C@@H](O)C(O)[C@H]1O` (stereo not given in full), the growth with T-47D breast was 83.1%; with BT-549 breast, 98.8%; in the assay on MDA-MB-435 melanoma, 103%; in the assay on SW-620 colon, 108%; in the assay with MCF7 breast, 98.2%; in the assay with HCT-116 colon, 103%. For the same molecule, the values for the growth in the assay on HCC-2998 colon and with KM12 colon were 99.4% and 99.3%, respectively.
On to `CC1=CN2C(=O)C3C4=C(CCCC4)SC3N=C2CN1c1c(C)cccc1C` (stereo not given), for which the growth is 81.1% with T-47D breast; 108% in the assay with BT-549 breast; 94.4% in the assay with MDA-MB-435 melanoma; 88.9% with SW-620 colon; 112% in the assay with MCF7 breast; 55% in the assay on HCT-116 colon. Further, the growth was 97.3% in the assay with HCC-2998 colon and 97.4% with KM12 colon.
`COc1ccc(N2CCN(c3nc(-c4cc(OC)c(OC)c(OC)c4)nc4ccccc34)CC2)cc1`: the growth in the assay with T-47D breast is 45.4%; with BT-549 breast, 39.9%; with MDA-MB-435 melanoma it was 67.1%; in the assay on SW-620 colon, 85.6%; in the assay with MCF7 breast it was 83.3%; in the assay on HCT-116 colon it was 70%. The growth in the assay with HCC-2998 colon is 95.1%; in the assay on KM12 colon it was 70%.
Take `NC(=N\N=C/c1cccc([N+](=O)[O-])c1)/C(N)=N\N=C/c1cccc([N+](=O)[O-])c1`: the growth was 4.8% (active) in the assay with T-47D breast; -14.9% (active) in the assay with BT-549 breast; 73.2% in the assay on MDA-MB-435 melanoma; 38.9% in the assay with SW-620 colon; 12.9% in the assay with MCF7 breast; 37.4% with HCT-116 colon. For the same molecule, the growth in the assay on HCC-2998 colon was 102%; in the assay on KM12 colon, 54.2%.
Consider `NC(=O)c1ccc[n+](Cc2ccc(Cl)cc2Cl)c1`, for which the growth in the assay on T-47D breast is 85.3%; with BT-549 breast it was 76%; in the assay on MDA-MB-435 melanoma, 107%; in the assay with SW-620 colon, 103%; in the assay on MCF7 breast it was 95.7%; in the assay with HCT-116 colon, 80%. In addition, the growth was 93.3% with HCC-2998 colon and 101% with KM12 colon.
Consider `Clc1cccc(Cl)c1C(Nc1nc2ccccc2s1)Nc1nc2ccccc2s1`, for which the growth in the assay with T-47D breast was 95.7%; in the assay with BT-549 breast, 92.1%; in the assay on MDA-MB-435 melanoma, 107%; with SW-620 colon, 106%; in the assay with MCF7 breast it was 91.3%; in the assay on HCT-116 colon it was 99.1%. The values for the growth in the assay with HCC-2998 colon and in the assay with KM12 colon were 117% and 98.7%, respectively.
Regarding `COc1ccc2c(c1)[nH]c(=O)c1c3cccnc3cn21`, the growth was 60.2% in the assay with T-47D breast; 45.6% with BT-549 breast; -6.86% (active) in the assay on MDA-MB-435 melanoma; 20% with SW-620 colon; 20.5% with MCF7 breast; 15.2% in the assay on HCT-116 colon. Also, the growth in the assay with HCC-2998 colon was 21.5%; with KM12 colon it was 14.5%.

(Values after PubChem BioAssay (NCI).)
